From PubChem BioAssay (EPA / NIEHS)
Values joined by “and” are separate entries in the source; they are usually repeats but may differ in a detail not shown here. Equal entries are not always repeated. Inconclusive results are not listed. A structure can be active in one record and inactive in another. Active and inactive are the calls of the source. Rule for the calls: active = hit-call score of the fitted dose curve at least 0.9, where 1 is the maximum; inconclusive = response in the unintended direction; inactive = score below 0.9.

These compounds were tested on Cytochrome P450 2B6 (Homo sapiens) (UniProt P20813) (assay: CLD_CYP2B6_6hr: CellzDirect (CLD) Gene Expression Assay for xenobiotic metabolism (CYP2B6) at 6 hours (AID 2283677);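 note: actives raise CYP2B6 transcript above DMSO baseline so AC50 marks an inducer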).
Description: CLD_6hr is a cell-based, multiplexed-readout assay that uses hepatocyte, a human liver primary cell, with measurements taken at 6 hours after chemical dosing in a 96-well plate.CLD_CYP2B6_6hr is one of 16 assay component(s) measured or calculated from the CLD_6hr assay. It is designed to make measurements of mRNA induction, a form of inducible reporter, as detected with chemiluminescence signals by Quantitative Nuclease Protection Assay (qNPA) technology.Data from the assay component CLD_CYP2B6_6hr was analyzed at the endpoint, CLD_CYP2B6_6hr, in the positive analysis fitting direction relative to DMSO as the negative control and baseline of activity. Using a type of inducible reporter, gain-of-signal activity can be used to understand changes in the reporter gene as they relate to the gene CYP2B6. Furthermore, this assay endpoint can be referred to as a primary readout. To generalize the intended target to other relatable targets, this assay endpoint is annotated to the cyp intended target family, where subfamily is xenobiotic metabolism.
Human hepatocyte cultures were treated daily for two consecutive days with fresh dosing solutions containing appropriate concentrations of the 320 ToxCast chemicals (chemical identities were blinded to CellzDirect and other ToxCast collaborators), vehicle control (0.2% DMSO), and positive control inducers as summarized in Table 1. Due to the large number of treatment groups and chemicals examined, the ToxCast chemicals were divided into two groups (spanning two independent cultures of hepatocytes from separate donor preparations (Hu778: ToxCast plates 1 and 2; Hu776: ToxCast plates 3 and 4). Each preparation of human hepatocyte cultures was treated with respective vehicle control, medium only control, set of six positive controls/reference chemicals for the five hepatic receptor pathways, and a subset of eight of the ToxCast chemicals (indoxacarb, pyrithiobac-sodium, norflurazon, cyhalofop-butyl, methomyl, thiram, acetochlor, and propiconazole). These replicate data, coupled with internal replicates designed within the blinded ToxCast chemical library, provided additional data to evaluate interindividual differences between hepatocyte preparations and their potential impact on chemical profiles.Cell morphology and integrity were evaluated using phase-contrast microscopy as an indicator of hepatocyte cell health (Tyson & Green, 1987). Cultures for each treatment group (i.e., media, vehicle [0.2% DMSO], positive control inducers [multiple concentrations], and the ToxCast chemicals [multiple concentrations]) were observed and cell morphology was assessed relative to vehicle control cultures at each harvest time point (0, 6, 24, or 48 h). […] Images were evaluated at the conclusion of the study to assess changes in cell integrity and account for the effects of chemical exposure on uncharacteristic changes in concentration-dependent gene expression profiles. The results from these determinations of apparent cytotoxicity were annotated (yes/no) alongside the corresponding qNPA data for reference.At the conclusion of each treatment period, hepatocyte cultures (96-well) were washed with 1 volume of HBSS, lysed by addition of 25 ul ArrayPlate lysis buffer (HTG, Tucson, AZ), and 70 ul/well of Denaturation Oil, denatured by incubation at 95C for 10 min, and frozen at approximately -70C until analysis by nuclease protection assay (qNPA) (Roberts et al., 2007). For qNPA analysis, cell lysates were thawed at 50C for approximately 30 min, qNPA probes were added, and samples were incubated at 95C for 10 min to begin the detection process by denaturing the target RNA, dissociating the duplexes and secondary structure hybridization. At the conclusion of the hybridization period, S1 nuclease reagent was added to each sample to digest all nonprotected nucleotides at 50C for 60-90 min. […]
For `OC(c1ccc(Cl)cc1)(c1cncnc1)c1ccccc1Cl` (stereo not given), the AC50 was 0.442 µM (active). `Cc1ccc(-c2c(Cl)nc(C#N)n2S(=O)(=O)N(C)C)cc1` was tested, and the AC50 was 1.88 µM (active). `CC(Oc1ccc(Cl)cc1Cl)C(=O)O` (stereo not given) was tested, and the outcome was “inactive”. For `CCOC(=O)C(Cl)Cc1cc(-n2nc(C)n(C(F)F)c2=O)c(F)cc1Cl` (stereo not given), the AC50 was 3.01 µM (active). `CCCCOC(=O)c1ccccc1C(=O)OCCCC` was tested, and the outcome was “inactive”. With `CCCCNC(=O)OCC#CI` the AC50 was 0.838 µM (active) and the outcome was “inactive”. In the case of `CCCCNC(=O)n1c(NC(=O)OC)nc2ccccc21`, the AC50 is reported as 4.17 µM (active). For `CNC(=S)S`, the outcome was “inactive”. For `C=CC1(C)OC(=O)N(c2cc(Cl)cc(Cl)c2)C1=O` (stereo not given), the AC50 was 8.32 µM (active). For `O=C(O)COc1nc(Cl)c(Cl)cc1Cl`, the outcome was “inactive”. For `COC(=O)C(C)Oc1ccc(Oc2ccc(Cl)cc2Cl)cc1` (stereo not given), the outcome was “inactive” and the AC50 was 3.09 µM (active) and 7.54 µM (active). In the case of `COc1nc(C)nc(NC(=O)NS(=O)(=O)c2ccccc2Cl)n1`, the outcome is reported as “inactive”. With `Fc1ccc(Oc2ccnc3cc(Cl)cc(Cl)c23)cc1` the AC50 was 20 µM (active). In the case of `CCOP(=S)(OCC)SCn1c(=O)oc2cc(Cl)ccc21`, the AC50 is reported as 1.61 µM (active). For `CCON=C(CC)C1=C(O)CC(c2c(C)cc(C)cc2C)CC1=O` (stereo not given), the outcome was “inactive”. `CCCCC(CC)COC(=O)c1ccccc1C(=O)OCC(CC)CCCC` (stereo not given) was tested, and the AC50 was 4.09 µM (active). With `COc1nc(C)nc(NC(=O)NS(=O)(=O)c2ccccc2CCC(F)(F)F)n1` the AC50 was 3.21 µM (active) and 1.89 µM (active). With `CCNc1nc(Cl)nc(NC(C)C)n1` the AC50 was 2.99 µM (active). `C=CCC1=C(C)C(OC(=O)C2C(C=C(C)C)C2(C)C)CC1=O` (stereo not given) was tested, and the AC50 was 2.82 µM (active). `O=C(Nc1ccccc1)Nc1ccnc(Cl)c1` was tested, and the AC50 was 20 µM (active). `CC(C)Oc1cc(-n2nc(C(C)(C)C)oc2=O)c(Cl)cc1Cl` was tested, and the AC50 was 1.9 µM (active). `COc1nc(NC(C)C)nc(NC(C)C)n1` was tested, and the AC50 was 4.18 µM (active). For `CCc1nn(C)c(C(=O)NCc2ccc(C(C)(C)C)cc2)c1Cl`, the outcome was “inactive”. With `CCNc1nc(Cl)nc(NCC)n1` the AC50 was 7.74 µM (active). For `N#CC(CCc1ccc(Cl)cc1)(Cn1cncn1)c1ccccc1` (stereo not given), the AC50 was 0.446 µM (active). `COP(=S)(OC)Oc1nc(Cl)c(Cl)cc1Cl` was tested, and the AC50 was 6.24 µM (active). In the case of `CO/C=C(/C(=O)OC)c1ccccc1Oc1cc(Oc2ccccc2C#N)ncn1`, the AC50 is reported as 1 µM (active). With `COc1ccc(C(c2ccc(OC)cc2)C(Cl)(Cl)Cl)cc1` the AC50 was 7.31 µM (active). For `CCOc1cc(Oc2ccc(C(F)(F)F)cc2Cl)ccc1[N+](=O)[O-]`, the AC50 was 2.75 µM (active). In the case of `N#Cc1nn(-c2c(Cl)cc(C(F)(F)F)cc2Cl)c(N)c1S(=O)C(F)(F)F` (stereo not given), the AC50 is reported as 2.91 µM (active). With `CCCC1COC(Cn2cncn2)(c2ccc(Cl)cc2Cl)O1` (stereo not given) the AC50 was 0.759 µM (active). `C=CCC1=C(C)[C@@H](OC(=O)[C@@H]2[C@@H](C=C(C)C)C2(C)C)CC1=O` was tested, and the AC50 was 5.86 µM (active). For `O=C(O)c1nc(Cl)ccc1Cl`, the outcome was “inactive”. In the case of `COc1cnc(OC)n2nc(NS(=O)(=O)c3c(OCC(F)F)cccc3C(F)(F)F)nc12`, the outcome is reported as “inactive”. With `CON(C)C(=O)Nc1ccc(Cl)c(Cl)c1` the AC50 was 1.83 µM (active). For `N#Cc1cc(Br)c(O)c(Br)c1`, the outcome was “inactive”. In the case of `CCOC(=O)CC(SP(=S)(OC)OC)C(=O)OCC` (stereo not given), the outcome is reported as “inactive”. In the case of `C#CCOS(=O)OC1CCCCC1Oc1ccc(C(C)(C)C)cc1` (stereo not given), the AC50 is reported as 1.9 µM (active).
